Experimental data: the supplement of paper PMC11417369
In all, about 25,000 sequences were measured (“ln(normalized median fluorescence intensity)”: median about 6.7, highest 2% from about 10 on). The sample as a whole holds a higher share of the highest values than the screen did.

These sequences were tested on PfHDP1 homeodomain (GST-tagged) (assay: gcPBM binding intensity (ln(normalized median fluorescence intensity)); higher = stronger DNA binding).
Procedure, shortened: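 Probes on an Agilent 4 × 180k array were primer-extended, double-stranded and 36 bp long, taken from intergenic genomic regions, with negative controls added. GST-tagged P. falciparum DNA-binding domains from E. coli, about 25 μg on average, were applied to the array for 1 h in 1× PBS containing 1% milk, 0.2 mg/ml BSA, 0.5% salmon testes DNA and 0.03% Triton X-100. Binding intensity, obtained after Alexa488 anti-GST antibody detection and a 488 nm scan, is the highest Masliner-normalised natural-log median intensity across replicate spots of either probe orientation.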

Row | Sequence | gcPBM binding intensity (ln)
1 | AGCCATATCTTTTTTGCACACACTACAATAAAACAA [CACACA_site1650] | 10.1
2 | TTCCTTTGTCCTAACTGTACTCAAATTTATTAGTGG [XGTACX_site226] | 7.04
3 | ATGTGCACATGTAGAAGTACTTTTTCTTAAAATACT [XGTACX_site8341] | 10.9
4 | AATTATGCACAAATCACACATATAAAATAAAAAGTG [CACACA_site4474] | 11.1
5 | ATTTATGTTATATATACACACACAAAAGAAAAAAAA [CACACA_site8977] | 6.89
6 | AATCTAATTAAAATCACACATATATTCGTCGTAATA [CACACA_site5855] | 6.05
7 | GTGCAAAATATTTTTACACACAAATTCTTACAACAG [CACACA_site7556] | 7.77
8 | ATTTCTACTAAAAATACACACGATGATACAACGAAG [CACACA_site1755] | 6.85
9 | TATATAGGTATCATTACACACATGTATACTTATTTG [CACACA_site7864] | 6.47
10 | TTTGAATACTGAATGGTGCAAATTGTTCTCCCCATG | 10.5
11 | AAAATATAATATAATGCACACATAAAACAAAAAAAA [CACACA_site8989] | 9.76
12 | ATATTTAAAAATATAGTGCAATTATTCTAATGTGTT | 8.89
13 | AAAAAATTAGATTATGCACACACACTAATAAATAAT [CACACA_site8604] | 9.67
14 | AATATTTTATTTTGGGTGCAAAAGAATATTATTTCA | 9.49
15 | TCCCTTAATTTTGTGTGTACATATAATATATTTTTA [XGTACX_site2789] | 6.76
16 | ATGATATATTTAATAGTGCACTAATTAAAATTATTA [GTGCAC_site9418] | 10.8
17 | CCTATAAAACCATATACACACATATAAATAAAAAAA [CACACA_site7809] | 6.58
18 | ATATAATTTATGTGCACACACTCCTATTTTTAGCTT [CACACA_site50] | 11.3
19 | ATTACATTTTTAATGCGTACTAAAAATGTATATAAG [XGTACX_site6384] | 6.6
20 | GTAATTTTTTTCTATACACACATATATATAATATAT [CACACA_site2655] | 7.08
21 | TATATAATCGAGTGCACACACAAAAAAAAAGTGAAC [CACACA_site1483] | 10.4
22 | ATTTAATACAAATACACACACAAATATGTACCTATA [CACACA_site7718] | 7.02
23 | ATAATAATATATATTACACACGCATCGTTCATTTAT [CACACA_site8752] | 7.06
24 | ATAAAAATTTATATATGTACTTAATTTTTAATTTTT [XGTACX_site7482] | 5.98

Row | Sequence | gcPBM binding intensity (ln)
25 | TATAAATTTGTTGTTGCATGCAGTATACCAAAAAAA [TGCATGCA_site445] | 7.18
26 | TAGAAATATATTTATTGTACATTGTATATATTATAT [XGTACX_site7584] | 6.26
27 | ATTATATATATTTATGCACACAAAATATATTATATA [CACACA_site9244] | 10.1
28 | AACTCATAGGAGTGTGCACACAAAAAATTAAAAAAA [CACACA_site8996] | 11
29 | TATTATATGTATTGCACACCTTCAACAACTACTTCT [CACACA_site655] | 10.6
30 | AAATACTGTACAAAGGTGCATAAAAAGTGGGGCATA | 9.07
31 | GTGCATATATGATATACACACAATATAATAGTATGT [CACACA_site2460] | 7.18
32 | ATATATATATATTGCACACATATAAATATATATATT [CACACA_site807] | 10.6
33 | TTGCAAATATATGGTTGTACTCAAAAAAAAAAAAAA [XGTACX_site6975] | 6.47
34 | ATTGAATATGTAAATGCACACCAAAAAAAAAAAAAA [CACACA_site9189] | 9.61
35 | TGATATTTAAATTTTGCACACGCATATGAAATTAGG [CACACA_site1034] | 10.1
36 | AAATAATATGTAATCAAATTCACCAAACGAAAAAAA [TGCATGCA_negctrl_site33] | 6.59
37 | ATAAAAATATTGTCTAGTACATATTTATAATAAAAA [XGTACX_site7523] | 6.54
38 | TTATGTAGTATAATGAGTACTAAATATAGATATGTT [XGTACX_site6335] | 6.56
39 | TAATTCACATTTTATACACACATTCGAACCTTTTTT [CACACA_site3341] | 6.88
40 | TTTTTATTTTCATATGTGCACTTATATATATATATA | 10.2
41 | CATAAATTAATAGTCACACACGTATTTTTTATATAT [CACACA_site2526] | 6.16
42 | TCTTTTAACACATGTGATATTATTTAATAACAATAA [CACACA_negctrl_site339] | 6.51
43 | ATAGAAGGCAACTTGGTGCACAAAAAAAAAAATAAT | 10.5
44 | AAGAGAAATATATATTGTACAATAATTTTATTTGGT [XGTACX_site7642] | 6.21
45 | AAAAAAATAGTCTTCTTGCACTTTTTAATTTATTTT | 6.7
46 | AGTAAATAACACAAATATGAATGAAAAAAAAAATAT [GTGCAC_negctrl_site235] | 6.82
47 | AAAAAAAAAAGACATGCATACGCTAATTTTTAGTTG [TGCATGCA_site300] | 5.98
48 | ATGTAAAACATAAAATGTACATATTATACAAACTAT [XGTACX_site5797] | 6.87

Row | Sequence | gcPBM binding intensity (ln)
49 | TAATGTAAAATTTAGAGTACATAAAAAATTGGATGA [XGTACX_site7225] | 6.68
50 | GTAAATATGTTTATTAGTACACATATGAAAATAAAT [XGTACX_site5820] | 6.42
51 | ATATATATATTTAAGGTGCGATTTTGTTATATTTAA | 7.89
52 | TATAAATGTATACAAGTGCATATTATTCACACATAA | 8.59
53 | ATTTATATTAAAAGTGTGCACTTTTTTTTTTTTTTT | 8.1
54 | CATTTTATTTTCTTTGTGCACAAAAATATTTTTTCT | 10.8
55 | CATTTTGTTTTAAAGTGTACATTATGTAATATAAAA [XGTACX_site647] | 6.54
56 | TTTTTTTTTCCGTGTTGTACAAAAAAAAAGATTTTG [XGTACX_site3925] | 6.21
57 | CTTATTTTGTTATAAGTGCATTTTTTAAAATTTCTT | 8.33
58 | TATATATATATAACAACACACACAGATCATAAAACT [CACACA_site8670] | 8.9
59 | TATTCTAGTCTGCTTACACACATATTTATATTTATA [CACACA_site7432] | 7.53
60 | TGAACATATTAAAATTGTACATATGCACAATATGTA [XGTACX_site6801] | 9.28
61 | GATAAATGTATATATGCATGCACATATATTTATACA [TGCATGCA_site748] | 8.96
62 | GATGTTCATCACTACACACACAAAGAAATATAAATA [CACACA_site7294] | 6.57
63 | ATTTTTTTCTTAGGAGTGCACTTATATTTATTTTAT | 10.3
64 | TTTAAAATGGGACTTTGAAAAAAAAAAAAAAAAACA [TGCATGCA_negctrl_site111] | 6.1
65 | AAAATATAATATAATGCACACATAAAAAAAAAATCA [CACACA_site7922] | 10.2
66 | ATTATGTATATAAATTAACACACATATGTGGTTAAT [CACACA_site9028] | 6.37
67 | TACAGATATTATTGCACACATATAAAATACCCCCAA [CACACA_site6014] | 10.4
68 | ATATATCTATAAAAGGCTTCCCACTTTTTTTGTCAA [TGCATGCA_negctrl_site332] | 6.39
69 | CTCTATAAATGCTGCACACACATTTAATTATTTAAG [CACACA_site2582] | 8.11
70 | TTATATTAAAAAAGATGTACGTTTAGGAAAAATATA [XGTACX_site7456] | 6.53
71 | TTTTTTTTCTATGTGGTGCACATTATTTTTTTTTTT | 9.27
72 | ATATATATAAAATGTTGTACATATATATAAATAATA [XGTACX_site1661] | 6.15

Row | Sequence | gcPBM binding intensity (ln)
73 | CACTTTTTTTAAATGTGTACGTATATGAAAATATCA [XGTACX_site4854] | 6.38
74 | AATATAATATATTGCACACAAAAAGTGAATTATTCT [CACACA_site1684] | 10.7
75 | TTTAATAATTATTAAAGTACAAAATAAATATTGAAT [XGTACX_site7538] | 6.7
76 | ATATATAATTTTTACACACGCAATAAATATATATAT [CACACA_site4283] | 7.7
77 | TAAATTAAAAAAAAAAACAAAAAAAAAGCAACAAAA [CACACA_negctrl_site1318] | 6.62
78 | GAATAAAAAATATATGTGCACATATAAACTTAAAAT [GTGCAC_site9554] | 10.7
79 | TTTTTTTGTTAAAAGGTGCTAATATATATAAGTGCT | 6.62
80 | TTTTCTCTAAAAAGGTGTACAACTAATAATGCACTG [XGTACX_site6074] | 10.6
81 | GTAATATCAATATAAAGTACACACTATAGTATGTAT [XGTACX_site4714] | 6.4
82 | ACATTGCACCCGTGCACACATAGAAAAATAATTCTT [CACACA_site409] | 10.3
83 | TTTTTTAATATATTATTATAAATATTTTTTATGTGT [GTGCAC_negctrl_site712] | 6.46
84 | ATAAATTTATATACTTGTACATATATATATTACATA [XGTACX_site6697] | 6.7
85 | ATATTTATAAATTGCACACAAATAATAACATTCTAT [CACACA_site2357] | 10.4
86 | TATTTTTTCCTTTGTTTTTTAAACTATCTTAACTAA [XGTACX_negctrl_site519] | 6.37
87 | TAATTTCTTATGTAGTGTACAAATAATATATGATAT [XGTACX_site597] | 6.39
88 | TAATTACCATATGGTACACACATATATATATGTATA [CACACA_site3487] | 7.02
89 | AGTAGTCTGGAGAAAAGTACACAGTATCTGGTAACA [XGTACX_site2034] | 6
90 | TATATATATATATATGTGCACATATTTATATGTTTT | 10.3
91 | ATTATATTTATGTTGGTGCATTATACATGAAATTTA | 10.5
92 | AAATAAAAGGTTGAGAGTACATTTTTGTGTATGTAT [XGTACX_site5547] | 6.49
93 | TATATATATGAGTATACACACCTGATAAAGGTATAT [CACACA_site5462] | 6.87
